Experimental data as given in the supplement of paper PMC10849652.
Targets with a hit are over-represented here; the source holds about 7,900 in all. About 0.6% of all pairs of compound and target were hits.

Columns and labels:
Assay in all cases: log2 fold change, soluble protein after heating vs DMSO (PISA); higher = thermal stabilisation; K562 cells, 10 uM, 30 min; active = over 0.2 and 3.5 SD of the protein, either way, in both replicates (recomputed)
saracatinib = compound: CN1CCN(CCOc2cc(OC3CCOCC3)c3c(Nc4c(Cl)ccc5c4OCO5)ncnc3c2)CC1 [saracatinib]
In short: (§1)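 K562 cells at 2×10^6 cells/mL were treated with 10 μM compound for 30 min. Aliquots were heated for 3 min across 48°C-58°C, pooled, and extracted in PBS with 0.5% NP-40 at 4°C; soluble protein was the supernatant after 21,000xg for 90 min. Soluble protein was quantified by TMTpro 16plex LC-MS/MS with channel sums equalised, and reported as log2 fold change in thermal stability against DMSO controls, with values from duplicates.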

sotrastaurin = compound: CN1CCN(c2nc(C3=C(c4c[nH]c5ccccc45)C(=O)NC3=O)c3ccccc3n2)CC1 [sotrastaurin]
In short: as §1

alvocidib = compound: CN1CC[C@H](c2c(O)cc(O)c3c(=O)cc(-c4ccccc4Cl)oc23)[C@H](O)C1 [alvocidib]
In short: as §1

Tubastatin A = compound: CN1CCc2c(c3ccccc3n2Cc2ccc(C(=O)NO)cc2)C1 [Tubastatin A]
In short: as §1

[1] = compound: CNC(=O)C1=CC=CC=C1NC2=NC(=NC=C2Cl)NC3=C(C=C(C=C3)N4CCOCC4)OC
In short: as §1

defactinib = compound: CNC(=O)c1ccc(Nc2ncc(C(F)(F)F)c(NCc3nccnc3N(C)S(C)(=O)=O)n2)cc1 [defactinib]
In short: as §1

rucaparib = compound: CNCc1ccc(-c2[nH]c3cc(F)cc4c3c2CCNC4=O)cc1 [rucaparib]
In short: as §1

[2] = compound: CNc1nc(-c2ccc3c(N)n[nH]c3c2)cc(N2C[C@@H](C(=O)NC3CCCCC3)CC[C@H]2C)n1
In short: as §1

encorafenib = compound: COC(=O)N[C@@H](C)CNc1nccc(-c2cn(C(C)C)nc2-c2cc(Cl)cc(NS(C)(=O)=O)c2F)n1 [encorafenib]
In short: as §1

[3] = compound: COC(=O)[C@H](CCSC)NC(=O)C1=C(C=C(C=C1)NC[C@H](CS)N)C2=CC=CC=C2
In short: as §1

[4] = compound: COC1=CC=C(C=C1)CN2C=CC3=C2C=C(C=C3)C(=O)NO
In short: as §1

filanesib = compound: CON(C)C(=O)N1N=C(c2cc(F)ccc2F)S[C@@]1(CCCN)c1ccccc1 [filanesib]
In short: as §1

zotarolimus = compound: CO[C@H]1C[C@@H]2CC[C@@H](C)[C@@](O)(O2)C(=O)C(=O)N2CCCC[C@H]2C(=O)O[C@H]([C@H](C)C[C@@H]2CC[C@H](n3cnnn3)[C@H](OC)C2)CC(=O)[C@H](C)/C=C(\C)[C@@H](O)[C@@H](OC)C(=O)[C@H](C)C[C@H](C)/C=C/C=C/C=C/1C [zotarolimus]
In short: as §1

idasanutlin = compound: COc1cc(C(=O)O)ccc1NC(=O)[C@@H]1N[C@@H](CC(C)(C)C)[C@](C#N)(c2ccc(Cl)cc2F)[C@H]1c1cccc(Cl)c1F [idasanutlin]
In short: as §1

alisertib = compound: COc1cc(Nc2ncc3c(n2)-c2ccc(Cl)cc2C(c2c(F)cccc2OC)=NC3)ccc1C(=O)O [alisertib]
In short: as §1

[5] = compound: COc1cc2nc(-c3cc(F)ccc3O)nc(N[C@@H]3CNC[C@H]3C(C)(C)O)c2cc1OC
In short: as §1

gefitinib = compound: COc1cc2ncnc(Nc3ccc(F)c(Cl)c3)c2cc1OCCCN1CCOCC1 [gefitinib]
In short: as §1

[6] = compound: COc1cccc2cc(-c3nc([C@H]4CC[C@H](C(=O)O)CC4)n4ncnc(N)c34)[nH]c12
In short: as §1

lapatinib = compound: CS(=O)(=O)CCNCc1ccc(-c2ccc3ncnc(Nc4ccc(OCc5cccc(F)c5)c(Cl)c4)c3c2)o1 [lapatinib]
In short: as §1

pictilisib = compound: CS(=O)(=O)N1CCN(Cc2cc3nc(-c4cccc5[nH]ncc45)nc(N4CCOCC4)c3s2)CC1 [pictilisib]
In short: as §1

Measured: log2 fold change

SIDT2 isoform 2 (UniProt Q8NBJ9)
inactive: saracatinib 0.08 | sotrastaurin 0.024 | alvocidib 0.047 | Tubastatin A -0.083 | [1] 0.104 | defactinib -0.064 | rucaparib -0.002 | [2] -0.088 | encorafenib -0.053 | [3] -0.176 | [4] -0.062 | filanesib -0.08 | zotarolimus 0.127 | idasanutlin 0.01 | alisertib 0.082 | [5] -0.065 | gefitinib -0.207 | [6] 0.009 | lapatinib 0.004 | pictilisib 0.044

RAP1GDS1 isoform 5 (UniProt P52306)
Chain of UniProt P52306 (P52306 whole entry, looked up): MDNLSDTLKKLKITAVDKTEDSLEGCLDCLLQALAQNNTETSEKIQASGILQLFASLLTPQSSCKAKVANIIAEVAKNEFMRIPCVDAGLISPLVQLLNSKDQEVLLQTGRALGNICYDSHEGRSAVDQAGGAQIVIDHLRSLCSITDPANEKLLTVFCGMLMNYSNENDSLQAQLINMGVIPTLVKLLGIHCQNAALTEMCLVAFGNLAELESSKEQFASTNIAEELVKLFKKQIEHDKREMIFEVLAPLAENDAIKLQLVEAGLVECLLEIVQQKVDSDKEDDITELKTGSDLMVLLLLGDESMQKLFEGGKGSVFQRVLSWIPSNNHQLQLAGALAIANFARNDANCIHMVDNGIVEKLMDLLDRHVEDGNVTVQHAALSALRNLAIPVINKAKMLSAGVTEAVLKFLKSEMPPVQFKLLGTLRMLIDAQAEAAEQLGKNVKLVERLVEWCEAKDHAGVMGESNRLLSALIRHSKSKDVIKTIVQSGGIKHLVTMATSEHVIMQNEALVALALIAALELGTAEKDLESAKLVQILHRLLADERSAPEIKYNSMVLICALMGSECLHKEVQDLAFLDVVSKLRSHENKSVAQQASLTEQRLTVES
inactive: saracatinib 0.004 | sotrastaurin -0.077 | alvocidib -0.069 | Tubastatin A -0.01 | [1] 0.006 | defactinib -0.017 | rucaparib -0.006 | [2] -0.024 | encorafenib 0.176 | [3] 0.139 | [4] -0.026 | filanesib -0.019 | zotarolimus 0.022 | idasanutlin -0.023 | alisertib -0.041 | [5] -0.025 | gefitinib 0.066 | [6] -0.072 | lapatinib 0.091 | pictilisib 0.015

SETMAR (UniProt Q53H47)
inactive: saracatinib -0.007 | sotrastaurin -0.132 | alvocidib -0.029 | Tubastatin A -0.402 | [1] 0.006 | defactinib -0.026 | rucaparib -0.004 | [2] 0.005 | encorafenib 0.198 | [3] -0.084 | [4] -0.135 | filanesib -0.065 | zotarolimus 0.048 | idasanutlin -0.037 | alisertib 0.014 | [5] -0.002 | gefitinib -0.044 | [6] 0.004 | lapatinib 0.018 | pictilisib -0.009

RPS21 (UniProt P63220)
inactive: saracatinib -0.017 | sotrastaurin 0.005 | alvocidib 0.104 | Tubastatin A 0.246 | [1] 0.039 | defactinib 0.052 | rucaparib -0.039 | [2] -0.001 | encorafenib 0.021 | [3] 0.027 | [4] -0.033 | filanesib 0.086 | zotarolimus -0.021 | idasanutlin 0.031 | alisertib -0.069 | [5] 0.04 | gefitinib 0.002 | [6] -0.022 | lapatinib -0.027 | pictilisib -0.01

RDH11 (UniProt Q8TC12)
inactive: saracatinib -0.121 | sotrastaurin -0.019 | alvocidib -0.028 | Tubastatin A 0.003 | [1] 0.136 | defactinib 0.001 | rucaparib 0.113 | [2] 0.019 | encorafenib 0.094 | [3] -0.086 | [4] 0.087 | filanesib -0.046 | zotarolimus 0.093 | idasanutlin 0.032 | alisertib -0.01 | [5] -0.333 | gefitinib 0.071 | [6] 0 | lapatinib 0.03 | pictilisib 0.241

SEC16A isoform 5 (UniProt O15027)
Chain of UniProt O15027 (O15027 whole entry, looked up): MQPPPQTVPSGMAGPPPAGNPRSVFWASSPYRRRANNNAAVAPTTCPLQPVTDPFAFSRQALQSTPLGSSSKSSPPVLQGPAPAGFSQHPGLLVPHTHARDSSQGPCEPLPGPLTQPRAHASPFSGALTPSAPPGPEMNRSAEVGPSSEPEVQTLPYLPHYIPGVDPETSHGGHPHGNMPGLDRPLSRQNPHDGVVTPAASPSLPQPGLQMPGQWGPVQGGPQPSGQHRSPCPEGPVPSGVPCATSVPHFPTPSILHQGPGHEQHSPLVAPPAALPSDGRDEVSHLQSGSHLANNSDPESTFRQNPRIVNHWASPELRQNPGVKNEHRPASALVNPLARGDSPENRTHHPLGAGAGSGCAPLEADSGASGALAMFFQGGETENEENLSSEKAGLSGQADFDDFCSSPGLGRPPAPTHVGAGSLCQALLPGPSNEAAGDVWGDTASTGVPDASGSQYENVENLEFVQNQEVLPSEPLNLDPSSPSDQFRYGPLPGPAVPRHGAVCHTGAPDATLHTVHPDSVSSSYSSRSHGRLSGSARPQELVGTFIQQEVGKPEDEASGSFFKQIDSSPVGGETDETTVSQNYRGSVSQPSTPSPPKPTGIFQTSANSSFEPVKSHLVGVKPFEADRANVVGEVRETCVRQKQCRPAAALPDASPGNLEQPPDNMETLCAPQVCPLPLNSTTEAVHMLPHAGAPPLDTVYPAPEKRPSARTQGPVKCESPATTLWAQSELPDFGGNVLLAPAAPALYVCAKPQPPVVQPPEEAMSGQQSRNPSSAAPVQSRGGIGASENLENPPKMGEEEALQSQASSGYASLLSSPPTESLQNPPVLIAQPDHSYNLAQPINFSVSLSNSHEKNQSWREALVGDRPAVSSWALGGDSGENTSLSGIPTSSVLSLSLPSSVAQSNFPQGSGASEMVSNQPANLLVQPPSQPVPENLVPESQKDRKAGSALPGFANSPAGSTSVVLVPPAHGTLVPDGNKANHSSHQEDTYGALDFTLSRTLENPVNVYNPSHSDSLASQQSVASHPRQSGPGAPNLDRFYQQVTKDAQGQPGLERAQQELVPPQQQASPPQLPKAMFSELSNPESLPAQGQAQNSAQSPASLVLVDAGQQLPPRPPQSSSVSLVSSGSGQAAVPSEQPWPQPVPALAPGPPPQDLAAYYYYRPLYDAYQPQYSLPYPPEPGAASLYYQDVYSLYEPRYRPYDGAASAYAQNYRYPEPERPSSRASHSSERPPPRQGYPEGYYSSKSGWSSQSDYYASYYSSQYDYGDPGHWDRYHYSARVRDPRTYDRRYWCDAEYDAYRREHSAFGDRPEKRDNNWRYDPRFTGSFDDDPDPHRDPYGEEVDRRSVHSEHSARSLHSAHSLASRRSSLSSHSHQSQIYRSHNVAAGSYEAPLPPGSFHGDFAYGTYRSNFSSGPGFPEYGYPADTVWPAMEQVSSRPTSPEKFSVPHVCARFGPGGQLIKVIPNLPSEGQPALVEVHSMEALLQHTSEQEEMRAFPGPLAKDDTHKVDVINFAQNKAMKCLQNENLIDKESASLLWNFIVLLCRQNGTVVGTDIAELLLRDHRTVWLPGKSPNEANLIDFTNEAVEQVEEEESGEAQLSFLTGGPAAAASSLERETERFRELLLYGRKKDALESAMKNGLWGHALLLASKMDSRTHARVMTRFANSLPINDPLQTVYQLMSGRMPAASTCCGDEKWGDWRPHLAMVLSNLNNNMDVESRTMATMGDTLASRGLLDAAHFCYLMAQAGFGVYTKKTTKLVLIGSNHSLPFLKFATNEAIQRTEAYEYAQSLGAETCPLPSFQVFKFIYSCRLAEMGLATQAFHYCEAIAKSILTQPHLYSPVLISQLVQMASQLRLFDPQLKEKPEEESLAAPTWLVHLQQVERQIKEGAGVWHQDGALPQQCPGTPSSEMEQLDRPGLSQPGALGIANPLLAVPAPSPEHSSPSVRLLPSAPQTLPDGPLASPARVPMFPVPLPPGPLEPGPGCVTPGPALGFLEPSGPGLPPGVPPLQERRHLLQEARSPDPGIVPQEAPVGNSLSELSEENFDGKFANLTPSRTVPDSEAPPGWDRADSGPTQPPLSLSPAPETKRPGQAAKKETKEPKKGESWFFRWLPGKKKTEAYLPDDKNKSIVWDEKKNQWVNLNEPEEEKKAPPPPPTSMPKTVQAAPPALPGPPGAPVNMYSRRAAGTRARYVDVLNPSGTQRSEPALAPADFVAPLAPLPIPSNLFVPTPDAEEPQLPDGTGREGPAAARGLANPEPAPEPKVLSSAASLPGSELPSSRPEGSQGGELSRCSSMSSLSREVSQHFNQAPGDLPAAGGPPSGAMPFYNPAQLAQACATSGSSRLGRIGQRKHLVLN
inactive: saracatinib -0.08 | sotrastaurin -0.049 | alvocidib 0.028 | Tubastatin A 0.052 | [1] -0.085 | defactinib -0.016 | rucaparib 0.22 | [2] 0.09 | encorafenib 0.119 | [3] -0.018 | [4] 0.079 | filanesib 0.037 | zotarolimus -0.01 | idasanutlin -0.021 | alisertib 0 | [5] 0.007 | gefitinib 0.046 | [6] -0.148 | lapatinib 0.017 | pictilisib -0.003

RBM39 (UniProt Q14498)
Chain of UniProt Q14498 (Q14498 whole entry, looked up): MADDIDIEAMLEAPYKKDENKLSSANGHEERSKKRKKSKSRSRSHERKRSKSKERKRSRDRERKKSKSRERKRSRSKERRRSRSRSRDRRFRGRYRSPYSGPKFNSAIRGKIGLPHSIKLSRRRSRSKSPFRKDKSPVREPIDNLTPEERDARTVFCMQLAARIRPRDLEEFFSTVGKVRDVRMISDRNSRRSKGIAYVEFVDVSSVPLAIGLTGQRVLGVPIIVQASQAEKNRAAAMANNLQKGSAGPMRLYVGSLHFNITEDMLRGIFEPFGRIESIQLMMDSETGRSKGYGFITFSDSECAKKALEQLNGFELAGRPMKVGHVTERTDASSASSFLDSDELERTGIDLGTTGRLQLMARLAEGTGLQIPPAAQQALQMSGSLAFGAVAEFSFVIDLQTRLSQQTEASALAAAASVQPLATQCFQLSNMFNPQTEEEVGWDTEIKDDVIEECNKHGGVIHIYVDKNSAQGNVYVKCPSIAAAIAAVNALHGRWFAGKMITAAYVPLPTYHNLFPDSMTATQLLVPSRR
inactive: saracatinib -0.027 | sotrastaurin -0.089 | alvocidib 0.028 | Tubastatin A 0.026 | [1] -0.303 | defactinib -0.16 | rucaparib 0.072 | [2] -0.183 | encorafenib 0.08 | [3] 0.011 | [4] 0.117 | filanesib 0.129 | zotarolimus -0.006 | idasanutlin 0.262 | alisertib -0.058 | [5] -0.055 | gefitinib -0.019 | [6] 0.009 | lapatinib 0.026 | pictilisib -0.014

RBM33 (UniProt Q96EV2)
active: defactinib -0.273
inactive: saracatinib 0.071 | sotrastaurin -0.017 | alvocidib -0.177 | Tubastatin A 0.007 | [1] -0.021 | rucaparib -0.017 | [2] -0.044 | encorafenib 0.02 | [3] 0.03 | [4] 0.134 | filanesib 0.013 | zotarolimus 0.03 | idasanutlin 0.042 | alisertib -0.031 | [5] -0.078 | gefitinib 0.035 | [6] -0.028 | lapatinib 0.008 | pictilisib -0.044

RBM17 (UniProt Q96I25)
inactive: saracatinib 0.005 | sotrastaurin -0.039 | alvocidib -0.018 | Tubastatin A 0.065 | [1] -0.03 | defactinib -0.174 | rucaparib 0.055 | [2] -0.025 | encorafenib 0.05 | [3] -0.044 | [4] 0.026 | filanesib 0.038 | zotarolimus 0.064 | idasanutlin 0.121 | alisertib -0.055 | [5] -0.031 | gefitinib 0.003 | [6] 0.019 | lapatinib 0 | pictilisib -0.276

RNF14 (UniProt Q9UBS8)
inactive: saracatinib -0.02 | sotrastaurin -0.042 | alvocidib -0.112 | Tubastatin A -0.014 | [1] 0.007 | defactinib -0.096 | rucaparib -0.015 | [2] -0.043 | encorafenib -0.027 | [3] 0.042 | [4] 0.034 | filanesib -0.093 | zotarolimus 0.018 | idasanutlin 0.043 | alisertib -0.035 | [5] -0.038 | gefitinib 0.003 | [6] -0.048 | lapatinib 0.006 | pictilisib 0.045

RPS16 (UniProt P62249)
inactive: saracatinib -0.085 | sotrastaurin 0.004 | alvocidib 0.193 | Tubastatin A 0.05 | [1] 0.108 | defactinib 0.185 | rucaparib 0.126 | [2] 0.056 | encorafenib 0.033 | [3] 0.004 | [4] -0.117 | filanesib 0.092 | zotarolimus 0.025 | idasanutlin 0.093 | alisertib -0.167 | [5] -0.027 | gefitinib -0.014 | [6] -0.199 | lapatinib 0.046 | pictilisib -0.162

RPA3 (UniProt P35244)
inactive: saracatinib 0.015 | sotrastaurin -0.014 | alvocidib -0.04 | Tubastatin A 0.022 | [1] 0.181 | defactinib -0.054 | rucaparib -0.048 | [2] 0.015 | encorafenib 0.06 | [3] 0.014 | [4] 0.054 | filanesib -0.038 | zotarolimus 0.056 | idasanutlin -0.064 | alisertib 0.073 | [5] -0.05 | gefitinib -0.01 | [6] -0.048 | lapatinib 0.04 | pictilisib 0.046

RFC3 (UniProt P40938)
inactive: saracatinib -0.021 | sotrastaurin 0.032 | alvocidib -0.036 | Tubastatin A 0.023 | [1] 0.031 | defactinib -0.052 | rucaparib -0.011 | [2] 0.007 | encorafenib 0.062 | [3] -0.058 | [4] 0.125 | filanesib -0.046 | zotarolimus -0.026 | idasanutlin -0.088 | alisertib -0.021 | [5] -0.042 | gefitinib 0.008 | [6] 0.024 | lapatinib 0.037 | pictilisib 0.035

RALY (UniProt Q9UKM9)
Chain of UniProt Q9UKM9 (Q9UKM9 whole entry, looked up): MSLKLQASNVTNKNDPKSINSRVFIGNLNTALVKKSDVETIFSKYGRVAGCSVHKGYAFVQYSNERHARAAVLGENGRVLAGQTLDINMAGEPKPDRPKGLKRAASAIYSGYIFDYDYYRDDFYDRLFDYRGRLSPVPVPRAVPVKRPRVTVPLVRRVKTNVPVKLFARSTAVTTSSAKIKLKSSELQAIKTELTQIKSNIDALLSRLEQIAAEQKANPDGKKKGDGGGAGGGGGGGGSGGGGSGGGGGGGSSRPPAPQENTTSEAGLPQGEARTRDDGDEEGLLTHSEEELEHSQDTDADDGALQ
inactive: saracatinib -0.091 | sotrastaurin -0.031 | alvocidib 0.041 | Tubastatin A 0.226 | [1] -0.01 | defactinib 0.089 | rucaparib 0.221 | [2] 0.066 | encorafenib 0.073 | [3] -0.021 | [4] -0.038 | filanesib 0.216 | zotarolimus 0.055 | alisertib 0.041 | [5] -0.152 | gefitinib -0.099 | [6] -0.148 | lapatinib 0.22 | pictilisib -0.02
active: idasanutlin 0.72

RPS12 (UniProt P25398)
inactive: saracatinib -0.014 | sotrastaurin -0.023 | alvocidib 0.123 | Tubastatin A 0.017 | [1] 0.049 | defactinib 0.092 | rucaparib 0.12 | [2] -0.008 | encorafenib 0.02 | [3] 0.015 | [4] -0.009 | filanesib 0.018 | zotarolimus -0.026 | idasanutlin 0.048 | alisertib -0.17 | [5] -0.057 | gefitinib -0.02 | [6] -0.159 | lapatinib 0.062 | pictilisib -0.033

SEC31A (UniProt O94979)
Chain of UniProt O94979 (O94979 whole entry, looked up): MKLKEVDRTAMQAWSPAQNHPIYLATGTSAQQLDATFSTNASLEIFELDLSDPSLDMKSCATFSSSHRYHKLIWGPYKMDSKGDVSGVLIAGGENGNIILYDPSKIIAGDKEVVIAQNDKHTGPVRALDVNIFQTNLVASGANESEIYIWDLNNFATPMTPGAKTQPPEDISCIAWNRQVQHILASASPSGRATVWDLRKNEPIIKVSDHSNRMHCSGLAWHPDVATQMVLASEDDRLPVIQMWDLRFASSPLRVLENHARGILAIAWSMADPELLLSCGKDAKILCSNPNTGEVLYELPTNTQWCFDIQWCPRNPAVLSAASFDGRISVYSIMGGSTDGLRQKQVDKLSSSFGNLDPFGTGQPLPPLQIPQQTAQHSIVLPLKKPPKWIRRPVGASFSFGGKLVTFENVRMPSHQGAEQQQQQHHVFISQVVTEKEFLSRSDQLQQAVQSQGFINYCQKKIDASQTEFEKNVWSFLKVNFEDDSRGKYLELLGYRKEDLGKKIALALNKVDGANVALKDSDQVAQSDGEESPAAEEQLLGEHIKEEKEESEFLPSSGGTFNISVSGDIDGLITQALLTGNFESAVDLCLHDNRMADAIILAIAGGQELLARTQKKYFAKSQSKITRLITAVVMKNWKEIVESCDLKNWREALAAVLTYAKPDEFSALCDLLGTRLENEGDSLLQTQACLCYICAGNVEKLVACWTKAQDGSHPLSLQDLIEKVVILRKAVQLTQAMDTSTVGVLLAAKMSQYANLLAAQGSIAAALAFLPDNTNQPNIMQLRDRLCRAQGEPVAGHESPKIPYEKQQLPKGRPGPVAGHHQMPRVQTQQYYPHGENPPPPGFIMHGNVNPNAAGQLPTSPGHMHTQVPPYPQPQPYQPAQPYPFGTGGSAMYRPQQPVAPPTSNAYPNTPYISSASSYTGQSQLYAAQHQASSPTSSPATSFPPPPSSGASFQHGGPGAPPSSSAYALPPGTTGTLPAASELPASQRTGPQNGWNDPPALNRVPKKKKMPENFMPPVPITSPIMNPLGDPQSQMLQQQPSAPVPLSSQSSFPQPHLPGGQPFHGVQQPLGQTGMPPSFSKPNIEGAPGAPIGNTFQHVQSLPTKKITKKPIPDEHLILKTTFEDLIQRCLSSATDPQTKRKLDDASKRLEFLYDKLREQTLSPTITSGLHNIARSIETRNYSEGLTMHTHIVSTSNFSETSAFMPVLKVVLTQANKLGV
inactive: saracatinib -0.086 | sotrastaurin -0.084 | alvocidib -0.006 | Tubastatin A 0.019 | [1] 0.043 | defactinib -0.036 | rucaparib 0.002 | [2] -0.015 | encorafenib 0.062 | [3] -0.03 | [4] 0.01 | filanesib 0.063 | zotarolimus 0.029 | idasanutlin -0.039 | alisertib 0.006 | [5] 0.211 | gefitinib 0.008 | [6] -0.01 | lapatinib -0.036 | pictilisib -0.002
